Test results reported in PubChem BioAssay (Tox21).
Records with an inconclusive call do not appear. A call without a number means that no potency is given here. Active and inactive are the calls of the source. The call rests on the fitted dose curve; in most records, active means well fitted curve in the direction sought with a large enough effect in the repeat runs; inconclusive means weak or mixed curves; inactive means no such curve, though single readings can be large; an effect the other way counts as inactive or inconclusive.

assay: A CellTox Green Cytotoxicity Assay to monitor cytotoxicity in HepG2 cells - 16 hour (AID 1224876); conditions: CellTox Green fluorescence; series mostly up to 76.8 µM; further: nearly all actives have a fitted effect of over 45% in size
How it was run: (§1)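 Measurements at 0, 8, 16, 24, 32 and 40 h of treatment captured CellTox Green fluorescence in HepG2 cells that had been co-plated with reagent and preincubated 5 h at 37 C/5% CO2.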
Potency means the concentration at half of the fitted maximal effect.

Row | SMILES | Potency
1 | CC(=O)NCCO | inactive
2 | CN(C)CC/C=C1\c2ccccc2Sc2ccc(Cl)cc21 | 21.3 µM (active)
3 | COc1cc(OC)c2ccc(=O)oc2c1 | inactive
4 | CCCCCc1ccco1 | inactive
5 | Nc1nc(-c2ccc([N+](=O)[O-])cc2)cs1 | inactive
6 | CC(C(=O)O)c1ccc(C(=O)c2cccs2)cc1 (centres undefined) | inactive
7 | O=C(CCS)OCC(COC(=O)CCS)(COC(=O)CCS)COC(=O)CCS | inactive
8 | CCCCCCC(CO)CCCC (centres undefined) | inactive

assay: qHTS RealTime-Glo MT Cell Viability Assay in HepG2 cells - 32 hour (AID 1224877); conditions: RealTime-Glo luminescence; series mostly up to 76.8 µM; further: nearly all actives have a fitted effect of over 55% in size
How it was run: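 HepG2 cells were seeded at 600 cells/well together with NanoLuc luciferase and a cell-permeant prosubstrate, preincubated 5 h at 37 C/5% CO2, then pin-dosed with compounds in DMSO. Nonlytic luminescence from viable cells was read at each time point.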

Row | SMILES | Potency
9 | c1ccc(CNc2ncnc3c2ncn3C2CCCCO2)cc1 (centres undefined) | inactive
10 | CC(C)(C)C1(CCc2ccc(Cl)cc2)CO1 (centres undefined) | inactive
11 | O=C1OC[C@H](Cc2cccc(O)c2)[C@H]1Cc1cccc(O)c1 | inactive
12 | Nc1ccc(NC(=O)c2ccc(N)cc2)cc1 | inactive
13 | O=C(O)CCCc1c[nH]c2ccccc12 | inactive
14 | CC[C@@H](CO)NCCN[C@@H](CC)CO | inactive
15 | CC(C)(C)C(O)/C=C/c1ccc2c(c1)OCO2 (centres undefined) | inactive
16 | CCO[Si](C)(CCCOCC1CO1)OCC (centres undefined) | inactive
17 | ClC1=C(Cl)C1(Cl)Cl | inactive
18 | Nc1c(Cl)cc(Cl)cc1[N+](=O)[O-] | inactive
19 | CCCCCCCC/C=C/C(=O)O | inactive
20 | CC(=O)N[C@@H](Cc1ccc(O)cc1)C(=O)O | inactive
21 | Cc1ccc(Nc2c(F)cccc2Cl)c(CC(=O)O)c1 | inactive
22 | C=Cc1ccc(OC(C)=O)cc1 | inactive
23 | CCCOC(=O)c1c(Cl)c(Cl)c(Cl)c(Cl)c1C(=O)OCCC | inactive
24 | COc1ccc(/C=C/C(=O)c2ccc(OC)cc2OC)cc1 | inactive
25 | Nc1ccc(N=Nc2ccc(N)cc2)cc1 | inactive
26 | CC1=C2[C@@H]([C@H](C)CC[C@H]2/C=C(\C)C(=O)O)[C@H](O)C1 | inactive

Row | SMILES | Potency
27 | CNCc1ccc(NC(=O)c2c[nH]c3c2C(=O)CCC3)cc1 | inactive
28 | O=C1CC[C@@H](C(=O)O)N1 | inactive
29 | CCCc1nc2c(C)cc(-c3nc4ccccc4n3C)cc2n1Cc1ccc(-c2ccccc2C(=O)O)cc1 | inactive
30 | C=CC(=O)O | inactive
31 | COc1cc(NC(C)CCCN)c2ncccc2c1 (centres undefined) | inactive
32 | O=C(O)/C=C/c1ccc(O)c(O)c1 | inactive
33 | COc1cc(NS(=O)(=O)c2ccc(N)cc2)nc(C)n1 | inactive
34 | CC(=O)NCCO | inactive
35 | CN(C)CC/C=C1\c2ccccc2Sc2ccc(Cl)cc21 | 23.9 µM (active)
36 | COc1cc(OC)c2ccc(=O)oc2c1 | inactive
37 | CCCCCc1ccco1 | inactive
38 | Nc1nc(-c2ccc([N+](=O)[O-])cc2)cs1 | inactive
39 | O=C(C(=O)c1ccco1)c1ccco1 | inactive
40 | O=C(Oc1ccccc1)c1ccc2ccccc2c1O | inactive
41 | CC(C(=O)O)c1ccc(C(=O)c2cccs2)cc1 (centres undefined) | inactive
42 | O=C(CCS)OCC(COC(=O)CCS)(COC(=O)CCS)COC(=O)CCS | inactive
43 | CCCCCCC(CO)CCCC (centres undefined) | inactive

assay: A CellTox Green Cytotoxicity Assay to monitor cytotoxicity in HepG2 cells - 24 hour (AID 1224878); conditions: CellTox Green fluorescence; series mostly up to 76.8 µM; further: nearly all actives have a fitted effect of over 45% in size
How it was run: as §1

Row | SMILES | Potency
44 | c1ccc(CNc2ncnc3c2ncn3C2CCCCO2)cc1 (centres undefined) | inactive
45 | O=C1OC[C@H](Cc2cccc(O)c2)[C@H]1Cc1cccc(O)c1 | inactive
46 | Nc1ccc(NC(=O)c2ccc(N)cc2)cc1 | inactive
47 | O=C(O)CCCc1c[nH]c2ccccc12 | 17.4 µM (active)
48 | CC(C)(C)C(O)/C=C/c1ccc2c(c1)OCO2 (centres undefined) | inactive
49 | COC(=O)Nc1nc2ccc(C(=O)C3CC3)cc2[nH]1 | inactive
50 | CC(=O)N[C@@H](Cc1ccc(O)cc1)C(=O)O | inactive
51 | Cc1ccc(Nc2c(F)cccc2Cl)c(CC(=O)O)c1 | inactive
52 | C=Cc1ccc(OC(C)=O)cc1 | inactive
53 | CCCOC(=O)c1c(Cl)c(Cl)c(Cl)c(Cl)c1C(=O)OCCC | inactive
54 | Nc1ccc(N=Nc2ccc(N)cc2)cc1 | inactive
55 | CC1=C2[C@@H]([C@H](C)CC[C@H]2/C=C(\C)C(=O)O)[C@H](O)C1 | inactive
56 | CNCc1ccc(NC(=O)c2c[nH]c3c2C(=O)CCC3)cc1 | inactive
57 | O=C1CC[C@@H](C(=O)O)N1 | inactive
58 | CCCc1nc2c(C)cc(-c3nc4ccccc4n3C)cc2n1Cc1ccc(-c2ccccc2C(=O)O)cc1 | inactive
59 | C=CC(=O)O | inactive
60 | O=C(O)/C=C/c1ccc(O)c(O)c1 | inactive
61 | COc1cc(NS(=O)(=O)c2ccc(N)cc2)nc(C)n1 | inactive
62 | CC(=O)NCCO | inactive
63 | CN(C)CC/C=C1\c2ccccc2Sc2ccc(Cl)cc21 | 21.3 µM (active)
64 | COc1cc(OC)c2ccc(=O)oc2c1 | inactive
65 | CCCCCc1ccco1 | inactive
66 | Nc1nc(-c2ccc([N+](=O)[O-])cc2)cs1 | inactive
67 | O=C(C(=O)c1ccco1)c1ccco1 | inactive
68 | CC(C(=O)O)c1ccc(C(=O)c2cccs2)cc1 (centres undefined) | inactive
69 | O=C(CCS)OCC(COC(=O)CCS)(COC(=O)CCS)COC(=O)CCS | inactive
70 | CCCCCCC(CO)CCCC (centres undefined) | inactive

assay: A CellTox Green Cytotoxicity Assay to monitor cytotoxicity in HepG2 cells - 40 hour (AID 1224879); conditions: CellTox Green fluorescence; series mostly up to 76.8 µM; further: nearly all actives have a fitted effect of over 40% in size
How it was run: as §1

Row | SMILES | Potency
71 | c1ccc(CNc2ncnc3c2ncn3C2CCCCO2)cc1 (centres undefined) | inactive
72 | O=C1OC[C@H](Cc2cccc(O)c2)[C@H]1Cc1cccc(O)c1 | inactive
73 | Nc1ccc(NC(=O)c2ccc(N)cc2)cc1 | inactive
74 | CC[C@@H](CO)NCCN[C@@H](CC)CO | inactive
75 | CC(C)(C)C(O)/C=C/c1ccc2c(c1)OCO2 (centres undefined) | inactive
76 | C/C(C=O)=C\c1ccccc1 | inactive
77 | CCO[Si](C)(CCCOCC1CO1)OCC (centres undefined) | inactive
78 | ClC1=C(Cl)C1(Cl)Cl | inactive
79 | COc1ccc(-c2cc(C(F)F)nn2-c2ccc(S(N)(=O)=O)cc2)cc1F | inactive
80 | COC(=O)Nc1nc2ccc(C(=O)C3CC3)cc2[nH]1 | 0.848 µM (active)
81 | CCCCCCCC/C=C/C(=O)O | inactive
82 | CC(=O)N[C@@H](Cc1ccc(O)cc1)C(=O)O | inactive
83 | Cc1ccc(Nc2c(F)cccc2Cl)c(CC(=O)O)c1 | inactive
84 | C=Cc1ccc(OC(C)=O)cc1 | inactive
85 | CCCOC(=O)c1c(Cl)c(Cl)c(Cl)c(Cl)c1C(=O)OCCC | inactive
86 | Nc1ccc(N=Nc2ccc(N)cc2)cc1 | inactive
87 | CC1=C2[C@@H]([C@H](C)CC[C@H]2/C=C(\C)C(=O)O)[C@H](O)C1 | inactive

Row | SMILES | Potency
88 | CNCc1ccc(NC(=O)c2c[nH]c3c2C(=O)CCC3)cc1 | inactive
89 | O=C1CC[C@@H](C(=O)O)N1 | inactive
90 | CCCc1nc2c(C)cc(-c3nc4ccccc4n3C)cc2n1Cc1ccc(-c2ccccc2C(=O)O)cc1 | inactive
91 | C=CC(=O)O | inactive
92 | COc1cc(NC(C)CCCN)c2ncccc2c1 (centres undefined) | inactive
93 | O=C(O)/C=C/c1ccc(O)c(O)c1 | inactive
94 | COc1cc(NS(=O)(=O)c2ccc(N)cc2)nc(C)n1 | inactive
95 | CC(=O)NCCO | inactive
96 | CN(C)CC/C=C1\c2ccccc2Sc2ccc(Cl)cc21 | 21.3 µM (active)
97 | COc1cc(OC)c2ccc(=O)oc2c1 | inactive
98 | CCCCCc1ccco1 | inactive
99 | Nc1nc(-c2ccc([N+](=O)[O-])cc2)cs1 | inactive
100 | O=C(C(=O)c1ccco1)c1ccco1 | inactive
101 | O=C(Oc1ccccc1)c1ccc2ccccc2c1O | inactive
102 | CC(C(=O)O)c1ccc(C(=O)c2cccs2)cc1 (centres undefined) | inactive
103 | O=C(CCS)OCC(COC(=O)CCS)(COC(=O)CCS)COC(=O)CCS | inactive
104 | CCCCCCC(CO)CCCC (centres undefined) | inactive
